Experimental data from the supplement of paper PMC9492666.
Where a name gives a salt, the structure may show the parent alone.

What was measured:
HCC1937 = assay: relative cell viability, compound + erastin, vs DMSO (fraction of DMSO control); higher = less growth inhibition; settings: 72 h
MDA-MB-231 = assay: as above; settings: 72 h
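Also: viability read by CCK-8 kit in 96-well plates, part of a combination screen pairing lipid-metabolism-targeting compounds with erastin.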

Compound | relative cell viability (HCC1937) | relative cell viability (MDA-MB-231)
CC(C)CCC[C@@H](C)[C@H]1CC[C@H]2[C@@H]3CC=C4C[C@@H](O)CC[C@]4(C)[C@H]3CC[C@]12C [Cholesterol] + CCOc1ccccc1-n1c(C(C)N2CCN(C(=O)COc3ccc(Cl)cc3)CC2)nc2ccccc2c1=O [erastin] | 0.901 | 0.953
COc1ccc(-n2c(SCCCN3C(=O)c4cccc5cccc(c45)C3=O)nnc2-c2ccncc2)cc1 + CCOc1ccccc1-n1c(C(C)N2CCN(C(=O)COc3ccc(Cl)cc3)CC2)nc2ccccc2c1=O [erastin] | 0.437 | 0.658
O=C(O)C(O)Cc1ccc(O)c(O)c1 (stereo not given) [Sodium Danshensu] + CCOc1ccccc1-n1c(C(C)N2CCN(C(=O)COc3ccc(Cl)cc3)CC2)nc2ccccc2c1=O [erastin] | 0.746 | 0.968
O=C(/C=C/c1ccc(/C=C/C(=O)Nc2ccc(C3=NCCN3)cc2)cc1)Nc1ccc(C2=NCCN2)cc1 + CCOc1ccccc1-n1c(C(C)N2CCN(C(=O)COc3ccc(Cl)cc3)CC2)nc2ccccc2c1=O [erastin] | 0.554 | 0.346
Oc1ccc(/C=C/c2cc(O)cc(O)c2)cc1 [Resveratrol] + CCOc1ccccc1-n1c(C(C)N2CCN(C(=O)COc3ccc(Cl)cc3)CC2)nc2ccccc2c1=O [erastin] | 0.635 | 0.853
CC(C)OC(=O)CCC/C=C\C[C@@H]1[C@@H](CC[C@@H](O)CCc2ccccc2)[C@H](O)C[C@@H]1O [Latanoprost] + CCOc1ccccc1-n1c(C(C)N2CCN(C(=O)COc3ccc(Cl)cc3)CC2)nc2ccccc2c1=O [erastin] | 1 | 0.663
C[C@H](CCOc1cccc(CC(=O)O)c1)N(Cc1cccc(C(F)(F)F)c1Cl)CC(c1ccccc1)c1ccccc1 + CCOc1ccccc1-n1c(C(C)N2CCN(C(=O)COc3ccc(Cl)cc3)CC2)nc2ccccc2c1=O [erastin] | 0.602 | 0.384
CC(O)(CC(=O)O)CC(=O)O [Meglutol] + CCOc1ccccc1-n1c(C(C)N2CCN(C(=O)COc3ccc(Cl)cc3)CC2)nc2ccccc2c1=O [erastin] | 0.708 | 0.67
CCC(CC)CC1(C(=O)Nc2ccccc2SC(=O)C(C)C)CCCCC1 [Dalcetrapib] + CCOc1ccccc1-n1c(C(C)N2CCN(C(=O)COc3ccc(Cl)cc3)CC2)nc2ccccc2c1=O [erastin] | 0.737 | 0.839
CCCC[S+]([O-])c1sc2nc(-c3cccs3)cc(-c3ccccc3)c2c1N (stereo not given) + CCOc1ccccc1-n1c(C(C)N2CCN(C(=O)COc3ccc(Cl)cc3)CC2)nc2ccccc2c1=O [erastin] | 0.72 | 0.715
CCCCC[C@H](O)CC(=O)CCc1ccc(O)c(OC)c1 [6-Gingerol] + CCOc1ccccc1-n1c(C(C)N2CCN(C(=O)COc3ccc(Cl)cc3)CC2)nc2ccccc2c1=O [erastin] | 0.444 | 0.693
COc1ccc(-c2coc3cc(O)cc(O)c3c2=O)cc1 [Biochanin A] + CCOc1ccccc1-n1c(C(C)N2CCN(C(=O)COc3ccc(Cl)cc3)CC2)nc2ccccc2c1=O [erastin] | 0.589 | 0.559
Cc1nc2ccc(NCc3cccc(C(F)(F)F)c3)cc2n(CCNC(=O)CO)c1=O + CCOc1ccccc1-n1c(C(C)N2CCN(C(=O)COc3ccc(Cl)cc3)CC2)nc2ccccc2c1=O [erastin] | 0.618 | 0.89
CCC(=O)O[C@]1(C(=O)SCF)[C@H](C)C[C@H]2[C@@H]3C[C@H](F)C4=CC(=O)C=C[C@]4(C)[C@@]3(F)[C@@H](O)C[C@@]21C [Fluticasone propionate] + CCOc1ccccc1-n1c(C(C)N2CCN(C(=O)COc3ccc(Cl)cc3)CC2)nc2ccccc2c1=O [erastin] | 0.967 | 0.545
NC(CO)C(=O)O (racemic) [DL-Serine] + CCOc1ccccc1-n1c(C(C)N2CCN(C(=O)COc3ccc(Cl)cc3)CC2)nc2ccccc2c1=O [erastin] | 0.667 | 0.62
COc1ccc(/C=C/c2cc(O)cc(O[C@@H]3O[C@H](CO)[C@@H](O)[C@H](O)[C@H]3O)c2)cc1 [Deoxyrhapontin] + CCOc1ccccc1-n1c(C(C)N2CCN(C(=O)COc3ccc(Cl)cc3)CC2)nc2ccccc2c1=O [erastin] | 0.576 | 0.699
CCCCCCCCCCC[C@@H](C[C@@H]1OC(=O)[C@H]1CCCCCC)OC(=O)[C@H](CC(C)C)NC=O [Orlistat] + CCOc1ccccc1-n1c(C(C)N2CCN(C(=O)COc3ccc(Cl)cc3)CC2)nc2ccccc2c1=O [erastin] | 0.725 | 0.52
CCN(CC)C(=O)N1CCN(C)CC1 [Diethylcarbamazine citrate] + CCOc1ccccc1-n1c(C(C)N2CCN(C(=O)COc3ccc(Cl)cc3)CC2)nc2ccccc2c1=O [erastin] | 0.729 | 0.907

Compound | relative cell viability (HCC1937) | relative cell viability (MDA-MB-231)
C[C@H](CCC(=O)O)[C@H]1CC[C@H]2[C@@H]3CC[C@@H]4C[C@H](O)CC[C@]4(C)[C@H]3CC[C@]12C [Lithocholic acid] + CCOc1ccccc1-n1c(C(C)N2CCN(C(=O)COc3ccc(Cl)cc3)CC2)nc2ccccc2c1=O [erastin] | 0.832 | 0.688
Nc1ncnc2c1ncn2C1OC(COP(=O)(O)O)C(O)C1O (stereo not given) [Adenosine 5'-monophosphate monohydrate] + CCOc1ccccc1-n1c(C(C)N2CCN(C(=O)COc3ccc(Cl)cc3)CC2)nc2ccccc2c1=O [erastin] | 0.97 | 1.07
CC(C)CCC[C@@H](C)[C@H]1CC[C@H]2[C@@H]3CCC4=CC(=NO)CC[C@]4(C)[C@H]3CC[C@]12C [Olesoxime] + CCOc1ccccc1-n1c(C(C)N2CCN(C(=O)COc3ccc(Cl)cc3)CC2)nc2ccccc2c1=O [erastin] | 0.673 | 0.663
Cc1nc2ccc(C(=O)N3CCC4(CC3)CC(=O)c3c(cnn3C(C)C)C4)cc2[nH]1 + CCOc1ccccc1-n1c(C(C)N2CCN(C(=O)COc3ccc(Cl)cc3)CC2)nc2ccccc2c1=O [erastin] | 0.619 | 0.733
COC(=O)c1sccc1S(=O)(=O)Nc1ccc(Nc2ccccc2)cc1OC + CCOc1ccccc1-n1c(C(C)N2CCN(C(=O)COc3ccc(Cl)cc3)CC2)nc2ccccc2c1=O [erastin] | 0.529 | 1.1
CC(C)n1c(/C=C/C(O)CC(O)CC(=O)O)c(-c2ccc(F)cc2)c2ccccc21 (stereo not given) [Fluvastatin sodium salt] + CCOc1ccccc1-n1c(C(C)N2CCN(C(=O)COc3ccc(Cl)cc3)CC2)nc2ccccc2c1=O [erastin] | 0.58 | 0.869
Cc1coc2c1C(=O)C(=O)c1c-2ccc2c(C)cccc12 [Tanshinone I] + CCOc1ccccc1-n1c(C(C)N2CCN(C(=O)COc3ccc(Cl)cc3)CC2)nc2ccccc2c1=O [erastin] | 0.226 | 0.396
C[C@@]12C[C@@H](c3ccoc3)OC(=O)[C@@H]1CC[C@]1(C)[C@H]2[C@@H]2C=C[C@@]1(O)C(=O)O2 [Columbin] + CCOc1ccccc1-n1c(C(C)N2CCN(C(=O)COc3ccc(Cl)cc3)CC2)nc2ccccc2c1=O [erastin] | 0.607 | 0.688
O=C(Nc1cccnc1)N1CCC(Cc2cccc(Oc3ccc(C(F)(F)F)cn3)c2)CC1 + CCOc1ccccc1-n1c(C(C)N2CCN(C(=O)COc3ccc(Cl)cc3)CC2)nc2ccccc2c1=O [erastin] | 0.663 | 0.374
O=C(O)CCn1c2c(c3ccccc31)C[C@H](NS(=O)(=O)c1ccc(F)cc1)CC2 [Ramatroban] + CCOc1ccccc1-n1c(C(C)N2CCN(C(=O)COc3ccc(Cl)cc3)CC2)nc2ccccc2c1=O [erastin] | 0.494 | 0.806
CCCCCCCCCCCCCCOc1ccc(C(=O)OCC(=O)N(C)CC(=O)OCC)o1 [Olumacostat Glasaretil] + CCOc1ccccc1-n1c(C(C)N2CCN(C(=O)COc3ccc(Cl)cc3)CC2)nc2ccccc2c1=O [erastin] | 0.549 | 0.477
CN1c2ccccc2C(=O)Nc2cnc(Nc3ccc(N4CCC(O)CC4)cc3)nc21 + CCOc1ccccc1-n1c(C(C)N2CCN(C(=O)COc3ccc(Cl)cc3)CC2)nc2ccccc2c1=O [erastin] | 0.205 | 0.644
CC(C)(O)c1ccccc1CC[C@@H](SCC1(CC(=O)O)CC1)c1cccc(/C=C/c2ccc3ccc(Cl)cc3n2)c1 [Montelukast] + CCOc1ccccc1-n1c(C(C)N2CCN(C(=O)COc3ccc(Cl)cc3)CC2)nc2ccccc2c1=O [erastin] | 0.561 | 0.829
COc1cc(N(C)C)cc(CN(C)CCc2ccc([N+](=O)[O-])cc2)c1O [CDC25 Phosphatase Inhibitor I] + CCOc1ccccc1-n1c(C(C)N2CCN(C(=O)COc3ccc(Cl)cc3)CC2)nc2ccccc2c1=O [erastin] | 0.663 | 0.781
CC1=C(/C=C/C(C)=C/C=C/C(C)=C/C=C/C=C(C)/C=C/C=C(C)/C=C/C2=C(C)C(=O)[C@@H](O)CC2(C)C)C(C)(C)C[C@H](O)C1=O [Astaxanthin] + CCOc1ccccc1-n1c(C(C)N2CCN(C(=O)COc3ccc(Cl)cc3)CC2)nc2ccccc2c1=O [erastin] | 0.674 | 1.56
N=C(N)NC(=N)NCCc1ccccc1 [Phenformin hydrochloride] + CCOc1ccccc1-n1c(C(C)N2CCN(C(=O)COc3ccc(Cl)cc3)CC2)nc2ccccc2c1=O [erastin] | 0.756 | 0.999
CC[C@H](C)C(=O)O[C@H]1CCC=C2C=C[C@H](C)[C@H](CC[C@@H]3C[C@@H](O)CC(=O)O3)[C@H]21 [Mevastatin] + CCOc1ccccc1-n1c(C(C)N2CCN(C(=O)COc3ccc(Cl)cc3)CC2)nc2ccccc2c1=O [erastin] | 0.6 | 0.434
